Screens (PubChem)
NTR1 ag = agonists of human NTR1, primary screen, imaging, U2OS cells, beta-arrestin-GFP, high content; Neurotensin receptor type 1 (Homo sapiens), P30989; NTR1-U2OS beta-arrestin-GFP spot imaging, agonist mode; activation, % at 20 µM; hit rate 0.17% among 330,000;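 active means activation at or above 40% of the spot to cytoplasm intensity ratio, with at least 20 cells analyzed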;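 further: 0% = DMSO without peptide and 100% = 100 nM NTR1 peptide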
MEKK2wt PB1 HTS = modulators of MEK5 binding to wildtype MEKK2, primary screen, biochemical, multiplex bead flow cytometry, Alexa488-MEK5. Mitogen-activated protein kinase kinase kinase 2 (Homo sapiens), Q9Y2U5. Alexa488-MEK5 binding to MEKK2 WT; actives lie on both sides. binding response (% of control), % at 10 µM. hit rate 1.1% among 290,000; in the data active means binding response below about 67% or above about 130%
MEKK3 PB1 HTS = modulators of MEKK3-MEK5 PB1 binding, primary screen, biochemical, wildtype MEKK3, multiplex bead flow cytometry, Alexa488-MEK5. hit rate 1.4% among 290,000. Mitogen-activated protein kinase kinase kinase 3 (Homo sapiens), Q99759. binding response (% of control), % at 10 µM. bead-based flow cytometry, Alexa488-MEK5 binding to MEKK3; actives lie on both sides; 0 = blocked by unlabeled MEK5, 100 = vehicle;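 active means binding response more than 3 SD above or below the average of its plate-row segment, actives on both sides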;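 further: Alexa488 bead fluorescence after subtracting the streptavidin-only scavenger bead signal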
MEKK2mut PB1 HTS = MEK5 binding signal on mutant MEKK2 PB1, primary screen, biochemical, multiplex bead flow cytometry, Alexa488-MEK5. Alexa488-MEK5 binding to MEKK2 mutant. percent response, % at 10 µM. hit rate 0.35% among 290,000. AID 1530, 2009; in the data active means percent response above about 24%, passing the limit was not always enough
TMEM16A act = TMEM16A chloride channel activators or potentiators, primary screen, cell-based, HTS; Anoctamin-1 (Mus musculus), Q8BHY3; HEK293 TMEM16A/YFP-H148Q/I152L, iodide quench fluorescence; active compounds read low; B-score at 10 µM; hit rate 0.3% among 340,000; AID 623877, 2012;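 active means fluorescence-ratio B-score plate-corrected deviation score at least 3 library SD below zero, with starting fluorescence score within 5 deviations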;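 further: channel opened by trigger with iodide after compound preincubation; score built on the fluorescence ratio of max minus min over baseline; more negative score means more quench and so TMEM16A activation or potentiation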
TMEM16A inh = TMEM16A chloride channel inhibitors, primary screen, cell-based, HTS; Anoctamin-1 (Mus musculus), Q8BHY3; HEK293 TMEM16A/YFP iodide influx fluorescence, ionomycin; normalized B-score (activity score, 25-100; higher = stronger inhibition) at 10 µM; hit rate 1.2% among 310,000;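 active means ratio plate-corrected score three or more library SD toward inhibition, starting fluorescence score within five deviations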;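 further: score derived from kinetic fluorescence span divided by baseline fluorescence per well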
TMEM16A reconf = TMEM16A chloride channel inhibitors, confirmation, cell-based, re-confirmation. shares compounds with TMEM16A inh. HEK293 TMEM16A/YFP-H148Q, iodide quench fluorescence; ionomycin added to raise cell calcium. inhibition, % at 10 µM. hit rate 39% among 2,300. AID 652189, 2013;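 active means mean duplicate percent inhibition, scaled so buffer wells are 0 and the reference blocker 100, over three buffer SD above buffer mean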
HEK293 Ca mobil = calcium mobilization in TMEM16A/YFP HEK293 cells, confirmation, counter-screen for TMEM16A inhibitor project | AID 652231, 2013 | hit rate 2% among 2,300 | shares compounds with TMEM16A inh | Fluo4 calcium mobilization | calcium response (% of ionomycin), % at 10 µM;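 active means duplicate-averaged calcium signal over 20% of the ionomycin maximum, relative to buffer baseline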;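 further: each well's signal is peak minus trough fluorescence divided by its pre-addition baseline; 0% = buffer wells and 100% = ionomycin wells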
YFP-HEK293 quench = iodide YFP quench changes in parental YFP-HEK293, counter-screen for TMEM16A inhibitor project, cell-based; 2,300 tested, under 10 active; ionomycin; shares compounds with TMEM16A inh; YFP ratio F(max-min)/F0 at 10 µM; AID 652233, 2013;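 active means yellow fluorescent protein signal ratio exceeding the buffer control mean by over 5 SD of those controls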;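 further: ratio is mean of duplicate wells from kinetic YFP trace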
ClC-1 rat inh = ClC-1 chloride channel inhibition, selectivity assay for TMEM16A inhibitor project, cell-based, voltage-dependent ClC-1 | shares compounds with TMEM16A inh | CHO ClC-1-YFP, iodide influx fluorescence quench; iodide control reads 0, buffer control 100 | ratio percent, % at 10 µM | 2,300 tested, under 10 active;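 active means duplicate-mean ratio percent above the mean of iodide-only control wells, which defines zero, plus 5 of their SD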;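 further: higher percent means stronger block of ClC-1 iodide influx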
Starred values were filed as active, the others as inactive; i = inactive; / = no result shown. An excerpt weighted towards active compounds, which were near 3.4% of everything screened.

SMILES | NTR1 ag | MEKK2wt PB1 HTS | MEKK3 PB1 HTS | MEKK2mut PB1 HTS | TMEM16A act | TMEM16A inh | TMEM16A reconf | HEK293 Ca mobil | YFP-HEK293 quench | ClC-1 rat inh
COc1cc(NC(=O)CSCC(=O)Nc2cccc(C(F)(F)F)c2)c(Cl)cc1Cl | 5 | 89 | 92 | -4 | i | 100* | i | i | -0.99 | -9
Cc1ccc(NC(=O)CN2C(=O)NC3(CCCC3)C2=O)c(Cl)c1 | -1 | 98 | 101 | -2 | i | i | / | / | / | /
Fc1ccc(NC(=S)Nc2ccc(Cl)cc2Cl)cc1 | 2 | 86 | 90 | -7 | / | 100* | 20%* | i | -1.1 | -10
Cc1nn(CC(=O)N2CCN(S(=O)(=O)c3ccccc3)CC2)c(C)c1[N+](=O)[O-] | 0 | / | / | / | i | / | / | / | / | /
COc1ccc(NC(=O)c2sc3ncn(CC(=O)N4CCN(c5ccccn5)CC4)c(=O)c3c2C)c(OC)c1 | 0 | 104 | 103 | -1 | i | 25* | i | i | -1 | -10
COc1ccc(N/C(=C2\CCCC2=O)C2CCCCC2)cc1 | 6 | 110 | 110 | 4 | i | i | i | i | -1 | -15
O=C(Nc1c(Br)cc2c(c1Br)Cc1ccccc1-2)C(Cl)Cl | / | / | / | / | i | / | / | / | / | /
CC(=O)c1c(C)nn(CC(O)COc2ccc3c(c2)CCC3)c1C (stereo unspecified) | 0 | 99 | 103 | 0 | i | 25* | i | i | -1.1 | -6
CCC(C)NC(=O)COC(=O)c1ccc(Cl)cc1O (stereo unspecified) | 0 | 94 | 107 | -6 | i | i | / | / | / | /
Cc1ccc(N(C)S(=O)(=O)c2cc(-c3cnc(C4CC4)o3)ccc2C)cc1 | 38 | 97 | 104 | -1 | i | 100* | 20%* | i | -1.4 | -9
Cc1ccc(C(=O)NC2CCN(CC(=O)NC3CCC(C)CC3)CC2)cc1 (stereo unspecified) | 1 | 100 | 104 | -1 | i | i | / | / | / | /
CC(C)CCCCCCCCCCCCC(=O)NCC(=O)NC1C(C)OC(Nc2ncnc3nc[nH]c23)C(O)C1O (stereo unspecified) | / | / | / | / | i | / | / | / | / | /
O=C(CCc1ccccc1)Nc1ccccc1F | 1 | 102 | 104 | 6 | i | 100* | i | i | -1 | -4
COc1ccc(N2CCN(C(=O)c3ccc(C)c(Cl)c3)CC2)cc1 | -1 | 103 | 104 | 2 | i | 25* | i | i | -1 | 0
CC(C)(C)c1ccc(C(=O)Nc2ccc(Oc3cccnc3)nc2)cc1 | 4 | 103 | 107 | 2 | i | 100* | 31%* | i | -0.86 | -7
COc1ccc(CC(=O)Nc2ccc(S(=O)(=O)Nc3onc(C)c3C)cc2)cc1OC | 0 | 101 | 101 | -3 | i | i | / | / | / | /
O=C(c1cc(COc2cccc3cnccc23)on1)N1CCCC(CCCO)C1 (stereo unspecified) | 1 | 106 | 100 | 8 | i | 25* | 40%* | i | -1.3 | -19
COc1cc(OC)c(N(C)S(=O)(=O)c2cccc(C(=O)OCC(=O)c3c[nH]c4ccccc34)c2)cc1Cl | 5 | 99 | 95 | 1 | i | i | / | / | / | /
CCN(CC)S(=O)(=O)c1ccc(C(=O)Nc2ccc(Cc3ccncc3)cc2)cc1 | 4 | 86 | 96 | -13 | i | 100* | 28%* | i | -1.1 | -21
COc1ccc(-n2c(SCCC(=O)O)nnc2-c2ccncc2)cc1 | 2 | 93 | 89 | -11 | i | 100* | i | i | -1.2 | 2
Cc1ccc(C)c(OCC(=O)NCCNC(=O)COc2cc(C)ccc2C)c1 | -1 | 97 | 112 | 1 | i | 100* | i | i | -1.2 | -12
COc1ccc(-c2csc(NC(=O)C3CCN(C(=O)c4ccc(F)cc4)CC3)n2)cc1OC | 1 | 111 | 107 | 9 | i | 100* | 20%* | i | -0.75 | -16
CCc1cc(C(=O)Cc2ccc(F)cc2)c(O)cc1O | 3 | 107 | 102 | 4 | i | 100* | 68%* | i | -0.82 | -10
Cc1ccccc1COc1ccc(/C(O)=C2/C(=O)C(=O)N(CCCn3ccnc3)C2c2ccco2)cc1 (stereo unspecified) | -1 | 109 | 107 | 13 | i | i | / | / | / | /
Cc1cccc(NC(=O)COc2ccc(-c3nn(C)c(=O)c4ccccc34)cc2)c1 | -2 | 99 | 103 | -3 | i | i | / | / | / | /
SMILES | NTR1 ag | MEKK2wt PB1 HTS | MEKK3 PB1 HTS | MEKK2mut PB1 HTS | TMEM16A act | TMEM16A inh | TMEM16A reconf | HEK293 Ca mobil | YFP-HEK293 quench | ClC-1 rat inh
OC(COC(c1ccccc1)c1ccccc1)CN1CCc2ccccc2C1 (stereo unspecified) | -1 | 102 | 103 | 6 | i | i | / | / | / | /
COc1cc2c(cc1OC)C(c1ccc(-c3ccc(Cl)cc3Cl)o1)=NCC2 | 9 | / | / | / | i | i | / | / | / | /
COc1cc(/C=C/C(=O)NCCn2c(C)cc3ccccc32)cc(OC)c1OC | 3 | 98 | 115 | 11 | i | i | / | / | / | /
CCCc1cc(C(=O)Cc2ccc(C(=O)OCC)o2)c(O)cc1O | -2 | 98 | 102 | 0 | i | 100* | 66%* | i | -0.84 | -1
Cc1[nH]n(-c2ccccc2)c(=O)c1N=Nc1c(O)cc(S(=O)(=O)N(C)C)c2ccccc12 | 5 | / | / | / | i | 100* | 48%* | i | -0.95 | -3
COc1ccc(COC(=O)c2ccc(Cl)c(S(=O)(=O)N3CC(C)OC(C)C3)c2)cc1 (stereo unspecified) | 2 | / | / | / | i | 25* | 16%* | i | -1 | -7
CCCN(CCC)S(=O)(=O)c1ccc2c(c1)CCCN2C(C)=O | 1 | 102 | 101 | 2 | i | i | / | / | / | /
CN1CCN(CCCNC(=O)c2ccc(Cn3c(=S)[nH]c4ccc(Br)cc4c3=O)cc2)CC1 | 2 | 108 | 103 | -1 | i | i | / | / | / | /
O=C(c1ccco1)N1CCCC(c2nc(-c3ccc(S(=O)(=O)NCc4ccccc4)cc3)no2)C1 (stereo unspecified) | 16 | / | / | / | i | 25* | 44%* | i | -1 | -16
